PubChem BioAssay AID1159580 (chemical genetic matrix, 2015)
About 2,000 (36%) of roughly 5,500 compounds were called active. Not shown: some 18% with an inconclusive outcome. No stated cut-off is given here; in the data, active means normalized growth mostly below about 0.91 (no sharp cut-off); inconclusive means no clear call, values can overlap the other calls; inactive means mostly above about 0.92. This is one part of the list.

Test: chemical genetic growth profiling, strain panel (AID 1159580);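 further: tested at 20 µM; growth read once vehicle control cultures reached saturation at 30 °C; 1 = growth at the plate median or of vehicle wells; lower values mean less growth of the strain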
Conditions: growth OD

Measured: normalized growth

CC[C@@H](CO)NC(=O)[C@@H]1C=C2c3cccc4[nH]cc(c34)C[C@H]2N(C)C1
inactive: S. cerevisiae deletion strains, locus YKL009W, strain mrt4, active compounds read low 0.999 | S. cerevisiae deletion strains, locus YKL068W, active compounds read low 0.996 | S. cerevisiae deletion strains, locus YKL085W, strain MDH1 (second series), active compounds read low 1.02 | S. cerevisiae deletion strains, locus YKL085W, strain MDH1, active compounds read low 1.02 | S. cerevisiae deletion strains, locus YKL160W, strain elf1, active compounds read low 0.982 | S. cerevisiae deletion strains, locus YKL190W, strain CNB1, active compounds read low 0.997 | S. cerevisiae deletion strains, locus YKR001C, strain vps1, active compounds read low 0.947 | S. cerevisiae deletion strains, locus YKR026C, strain gcn3, active compounds read low 1 | S. cerevisiae deletion strains, locus YKR091W, strain srl3, active compounds read low 0.997 | S. cerevisiae deletion strains, locus YLL001W, strain dnm1, active compounds read low 0.982 | S. cerevisiae deletion strains, locus YLL026W, active compounds read low 0.986 | S. cerevisiae deletion strains, locus YLL041C, strain sdh2, active compounds read low 1 | S. cerevisiae deletion strains, locus YLR027C, strain aat2, active compounds read low 0.993 | S. cerevisiae deletion strains, locus YLR039C, strain RIC1, active compounds read low 1.04 | S. cerevisiae deletion strains, locus YLR058C, strain SHM2, active compounds read low 0.989 | S. cerevisiae deletion strains, locus YLR102C, strain apc9, active compounds read low 0.985 | S. cerevisiae deletion strains, locus YLR113W, strain HOG1, active compounds read low 1.03 | S. cerevisiae deletion strains, locus YLR221C, strain rsa3, active compounds read low 0.999 | S. cerevisiae deletion strains, locus YLR258W, strain gsy2, active compounds read low 1 | S. cerevisiae deletion strains, locus YLR262C, strain YPT6 (second series), active compounds read low 0.991 | S. cerevisiae deletion strains, locus YLR262C, strain YPT6, active compounds read low 1.06 | S. cerevisiae deletion strains, locus YLR268W, strain sec22, active compounds read low 0.985 | S. cerevisiae deletion strains, locus YLR320W, strain mms22, active compounds read low 0.98 | S. cerevisiae deletion strains, locus YLR330W, strain CHS5, active compounds read low 0.992 | S. cerevisiae deletion strains, locus YLR342W, strain FKS1 (second series), active compounds read low 0.983 | S. cerevisiae deletion strains, locus YLR342W, strain FKS1, active compounds read low 0.982 | S. cerevisiae deletion strains, locus YLR357W, strain rsc2, active compounds read low 0.978 | S. cerevisiae deletion strains, locus YLR370C, strain arc18, active compounds read low 1 | S. cerevisiae deletion strains, locus YLR371W, strain rom2, active compounds read low 0.986 | S. cerevisiae deletion strains, locus YLR384C, strain iki3, active compounds read low 0.997 | S. cerevisiae deletion strains, locus YLR418C, strain cdc73, active compounds read low 0.926 | S. cerevisiae deletion strains, locus YML016C, strain PPZ1, active compounds read low 0.978 | S. cerevisiae deletion strains, locus YML032C, strain rad52, active compounds read low 0.971 | S. cerevisiae deletion strains, locus YML120C, strain ndi1, active compounds read low 1.01 | S. cerevisiae deletion strains, locus YML124C, strain tub3, active compounds read low 0.987 | S. cerevisiae deletion strains, locus YMR058W, strain fet3, active compounds read low 0.99 | S. cerevisiae deletion strains, locus YMR078C, strain ctf18, active compounds read low 0.996 | S. cerevisiae deletion strains, locus YMR125W, strain sto1, active compounds read low 1.01 | S. cerevisiae deletion strains, locus YMR129W, active compounds read low 1 | S. cerevisiae deletion strains, locus YMR205C, strain PFK2, active compounds read low 0.993 | S. cerevisiae deletion strains, locus YMR223W, strain ubp8, active compounds read low 0.961 | S. cerevisiae deletion strains, locus YMR231W, strain pep5, active compounds read low 0.992 | S. cerevisiae deletion strains, locus YMR263W, strain SAP30, active compounds read low 1.01 | S. cerevisiae deletion strains, locus YMR307W, strain GAS1, active compounds read low 0.972 | S. cerevisiae deletion strains, locus YNL067W, strain RPL9B, active compounds read low 1.04 | S. cerevisiae deletion strains, locus YNL071W, strain lat1, active compounds read low 1 | S. cerevisiae deletion strains, locus YNL128W, strain TEP1, active compounds read low 1.01 | S. cerevisiae deletion strains, locus YNL153C, strain GIM3, active compounds read low 1.02 | S. cerevisiae deletion strains, locus YNL183C, strain NPR1, active compounds read low 0.978 | S. cerevisiae deletion strains, locus YNL209W, strain ssb2, active compounds read low 1 | S. cerevisiae deletion strains, locus YNL233W, strain BNI4, active compounds read low 0.983 | S. cerevisiae deletion strains, locus YNL248C, strain rpa49, active compounds read low 1 | S. cerevisiae deletion strains, locus YNL250W, strain rad50, active compounds read low 0.978 | S. cerevisiae deletion strains, locus YNL271C, strain bni1, active compounds read low 0.981 | S. cerevisiae deletion strains, locus YNL298W, strain CLA4, active compounds read low 0.999 | S. cerevisiae deletion strains, locus YNL307C, strain MCK1, active compounds read low 0.973 | S. cerevisiae deletion strains, locus YNL322C, strain KRE1 (second series), active compounds read low 0.993 | S. cerevisiae deletion strains, locus YNL322C, strain KRE1, active compounds read low 0.997 | S. cerevisiae deletion strains, locus YNR049C, strain mso1, active compounds read low 0.999 | S. cerevisiae deletion strains, locus YNR052C, strain pop2, active compounds read low 0.996 | S. cerevisiae deletion strains, locus YOL006C, strain TOP1, active compounds read low 1.03 | S. cerevisiae deletion strains, locus YOL012C, strain htz1 0.998 | S. cerevisiae deletion strains, locus YOL147C, strain pex11, active compounds read low 0.994 | S. cerevisiae deletion strains, locus YOR001W, strain rrp6, active compounds read low 0.992 | S. cerevisiae deletion strains, locus YOR061W, strain CKA2, active compounds read low 0.991 | S. cerevisiae deletion strains, locus YOR069W, strain VPS5, active compounds read low 0.986 | S. cerevisiae deletion strains, locus YOR070C, strain gyp1, active compounds read low 1 | S. cerevisiae deletion strains, locus YOR080W, strain dia2, active compounds read low 0.994 | S. cerevisiae deletion strains, locus YOR083W, strain WHI5, active compounds read low 0.963 | S. cerevisiae deletion strains, locus YOR106W, strain vam3, active compounds read low 0.993 | S. cerevisiae deletion strains, locus YOR136W, strain idh2, active compounds read low 0.986 | S. cerevisiae deletion strains, locus YOR144C, strain elg1, active compounds read low 0.984 | S. cerevisiae deletion strains, locus YOR184W, strain ser1, active compounds read low 0.966 | S. cerevisiae deletion strains, locus YOR231W, strain MKK1, active compounds read low 1.03 | S. cerevisiae deletion strains, locus YOR265W, strain rbl2, active compounds read low 1.01 | S. cerevisiae deletion strains, locus YOR270C, strain vph1, active compounds read low 1.03 | S. cerevisiae deletion strains, locus YOR290C, strain snf2, active compounds read low 1 | S. cerevisiae deletion strains, locus YOR316C, strain cot1, active compounds read low 0.987 | S. cerevisiae deletion strains, locus YPL051W, strain arl3, active compounds read low 0.992 | S. cerevisiae deletion strains, locus YPL055C, strain LGE1, active compounds read low 1.07 | S. cerevisiae deletion strains, locus YPL078C, strain atp4, active compounds read low 0.98 | S. cerevisiae deletion strains, locus YPL106C, strain sse1, active compounds read low 0.981 | S. cerevisiae deletion strains, locus YPL240C, strain hsp82, active compounds read low 0.995 | S. cerevisiae deletion strains, locus YPL241C, strain CIN2, active compounds read low 0.997 | S. cerevisiae deletion strains, locus YPL256C, strain CLN2, active compounds read low 1.1 | S. cerevisiae deletion strains, locus YPR119W, strain clb2, active compounds read low 0.989 | S. cerevisiae deletion strains, locus YPR141C, strain kar3, active compounds read low 0.992 | S. cerevisiae deletion strains, locus YPR163C, strain tif3, active compounds read low 0.987 | S. cerevisiae deletion strains, locus YPR167C, strain met16, active compounds read low 0.987 | S. cerevisiae deletion strains, strain wtn01, active compounds read low 0.975 | S. cerevisiae strains, strain wild type, active compounds read low 0.982
